Unmarked numbers belong to inactive results. For some of these results: Measured potencies and affinities stand elsewhere. Active and inactive are the calls of the source. Unless noted, the rule behind the calls is not given here.

The values below come from PubChem BioAssay.

A short description of assay [1]: antimalarial activity against Dd2 strain (AID 2302;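 active = growth inhibition above 50% at the single 2 µM test dose, taken to imply half-maximal potency below 2 µM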;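 note: 0% = DMSO untreated growth and 100% = chloroquine plus artemisinin killed control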). The conditions noted are these: P. falciparum Dd2 in RBCs, LDH growth readout, 72 h; at 2 µM; hits give high values.
The nature of assay [2]: HepG2 cytotoxicity, primary screen, cytotoxicity control for P. falciparum antimalarial project, cell-based, ATP luminescence (AID 2303;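 active = inhibition above 50%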;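 note: 0% = DMSO wells and 100% = digitonin-killed cells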). The conditions noted are these: HepG2 viability, 24-48 h, at 10 µM, hits give high values.
The target of assay [3] is L-lactate dehydrogenase (Plasmodium falciparum (isolate CDC / Honduras)) (UniProt Q27743). As to the kind of experiment: PfLDH activity inhibition – cell lysate, 3D7 strain, counter-screen for P. falciparum growth inhibition project (AID 2304).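 Note: 0% = vehicle and 100% = reference inhibitor.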 The note with it: P. falciparum 3D7 crude extract, LDH APAD/NBT absorbance; at 2 µM; hits give high values.
Chain of L-lactate dehydrogenase (Plasmodium falciparum (isolate CDC / Honduras)) (Q27743 whole entry, looked up): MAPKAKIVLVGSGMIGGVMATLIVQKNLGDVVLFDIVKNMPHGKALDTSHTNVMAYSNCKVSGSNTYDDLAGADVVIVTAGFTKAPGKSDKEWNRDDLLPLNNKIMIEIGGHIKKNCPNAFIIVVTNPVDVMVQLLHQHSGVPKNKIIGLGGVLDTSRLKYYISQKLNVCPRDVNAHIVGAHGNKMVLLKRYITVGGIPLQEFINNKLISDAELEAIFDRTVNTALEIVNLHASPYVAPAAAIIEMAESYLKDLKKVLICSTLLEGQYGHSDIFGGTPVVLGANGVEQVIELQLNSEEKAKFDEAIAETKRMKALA
Assay [4] is described as follows: inhibition of 3D7 malaria parasite growth – strain 3D7 (AID 2306).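 Note: 0% = DMSO wells and 100% = chloroquine plus artemisinin control wells.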 The conditions noted are these: P. falciparum 3D7 erythrocytic growth, LDH absorbance, 72 h; at 2 µM; hits give high values.
Assay [5] addresses Calcium-dependent protein kinase 1 (Plasmodium falciparum (isolate 3D7)) (UniProt P62344). In words: PfCDPK1 kinase inhibitors, biochemical, TCAMS library (AID 1159585; cut-off not given, nearly all actives have IC50 up to about 0.98 µM;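 note: inhibitors leave more ATP so luminescence rises with inhibition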). The note with it: recombinant PfCDPK1, Kinase-Glo ATP depletion luminescence.
The target in assay [6] is Plasmodium falciparum protein kinase 6 (PK6, PF3D7_1337100) (UniProt Q8IDW1). In words: PfPK6 kinase inhibitors, biochemical, TCAMS library (AID 1159586). The conditions noted are these: recombinant PfPK6, Kinase-Glo ATP depletion luminescence.
Chain of Plasmodium falciparum protein kinase 6 (PK6, PF3D7_1337100) (Q8IDW1 1-305): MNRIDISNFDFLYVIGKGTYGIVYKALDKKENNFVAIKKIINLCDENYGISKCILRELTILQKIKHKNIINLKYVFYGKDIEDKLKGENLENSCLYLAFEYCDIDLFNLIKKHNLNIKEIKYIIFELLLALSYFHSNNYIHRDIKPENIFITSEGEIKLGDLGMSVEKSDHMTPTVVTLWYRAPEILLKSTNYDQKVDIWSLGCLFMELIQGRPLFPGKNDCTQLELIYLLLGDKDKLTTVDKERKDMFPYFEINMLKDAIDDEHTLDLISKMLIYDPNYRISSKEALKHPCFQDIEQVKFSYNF
For assay [7], the target named is Protein kinase 7 (PK7), Plasmodium falciparum 3D7 (PF3D7_0213400) (UniProt Q7YTF7). As to the kind of experiment: inhibition of Plasmodium PK7 catalytic activity – biochemical, TCAMS antimalarial set, Kinase-Glo luminescence (AID 1159587). The conditions noted are these: recombinant PfPK7, Kinase-Glo ATP depletion luminescence.
Chain of Protein kinase 7 (PK7), Plasmodium falciparum 3D7 (PF3D7_0213400) (Q7YTF7 1-343): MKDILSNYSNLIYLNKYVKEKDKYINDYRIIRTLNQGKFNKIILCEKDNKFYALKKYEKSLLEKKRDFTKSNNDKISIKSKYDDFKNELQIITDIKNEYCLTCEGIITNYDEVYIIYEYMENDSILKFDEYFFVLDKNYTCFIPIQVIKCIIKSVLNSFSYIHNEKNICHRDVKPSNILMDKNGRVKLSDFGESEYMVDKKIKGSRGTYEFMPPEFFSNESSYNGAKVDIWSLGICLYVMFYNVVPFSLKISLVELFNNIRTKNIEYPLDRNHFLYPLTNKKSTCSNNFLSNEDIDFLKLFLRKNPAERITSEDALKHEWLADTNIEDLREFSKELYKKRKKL
Assay [8] deals with Calcium-dependent protein kinase 4 (Plasmodium falciparum (isolate 3D7)) (UniProt Q8IBS5). As to the kind of experiment: PfCDPK4 kinase inhibitors, biochemical, TCAMS library (AID 1159588; cut-off not given, nearly all actives have IC50 up to about 0.91 µM). The conditions noted are these: recombinant PfCDPK4, Kinase-Glo ATP depletion luminescence.
Chain of Calcium-dependent protein kinase 4 (Plasmodium falciparum (isolate 3D7)) (Q8IBS5 whole entry, looked up): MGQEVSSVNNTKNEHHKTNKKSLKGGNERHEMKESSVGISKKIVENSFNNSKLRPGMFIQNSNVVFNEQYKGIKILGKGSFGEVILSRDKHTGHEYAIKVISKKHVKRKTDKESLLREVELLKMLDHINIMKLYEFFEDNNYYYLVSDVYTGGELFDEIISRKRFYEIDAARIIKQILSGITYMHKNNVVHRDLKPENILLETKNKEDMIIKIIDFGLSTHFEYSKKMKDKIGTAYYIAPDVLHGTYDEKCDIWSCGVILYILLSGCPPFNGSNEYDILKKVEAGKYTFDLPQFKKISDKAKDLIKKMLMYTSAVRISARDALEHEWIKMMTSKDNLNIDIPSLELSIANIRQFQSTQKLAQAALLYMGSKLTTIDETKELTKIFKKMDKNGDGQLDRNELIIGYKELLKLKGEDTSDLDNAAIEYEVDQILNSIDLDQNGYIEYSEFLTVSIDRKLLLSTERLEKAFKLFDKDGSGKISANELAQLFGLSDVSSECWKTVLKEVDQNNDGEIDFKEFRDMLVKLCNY

Chain of Calcium-dependent protein kinase 1 (Plasmodium falciparum (isolate 3D7)) (P62344 whole entry, looked up): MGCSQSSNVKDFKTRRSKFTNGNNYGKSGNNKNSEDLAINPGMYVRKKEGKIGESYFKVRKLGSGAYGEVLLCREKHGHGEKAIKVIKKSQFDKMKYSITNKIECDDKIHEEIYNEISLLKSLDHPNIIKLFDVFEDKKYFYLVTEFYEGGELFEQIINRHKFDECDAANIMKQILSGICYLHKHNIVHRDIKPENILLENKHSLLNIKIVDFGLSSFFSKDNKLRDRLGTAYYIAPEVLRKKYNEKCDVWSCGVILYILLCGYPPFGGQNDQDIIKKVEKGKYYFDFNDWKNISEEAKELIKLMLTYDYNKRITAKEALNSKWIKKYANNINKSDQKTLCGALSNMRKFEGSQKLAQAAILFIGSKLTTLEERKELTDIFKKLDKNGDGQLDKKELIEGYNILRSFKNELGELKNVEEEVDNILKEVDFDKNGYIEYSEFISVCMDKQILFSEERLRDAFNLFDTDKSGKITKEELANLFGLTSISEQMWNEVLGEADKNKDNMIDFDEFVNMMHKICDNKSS

For the molecule `COc1cc(NC(=O)Nc2cc(C)nc3ccccc23)cc(OC)c1`, the growth inhibition in assay [1] is 57% (active); in assay [4], 104% (active). Moreover, the figures for the inhibition in assay [2] and in assay [3] were 5% and -4%, respectively. Moreover, the outcome in assay [5], in assay [6], in assay [7] and in assay [8] was inactive.
Consider `O=C(/C=C/c1ccc(Cl)c(Cl)c1)NCCC(CN1CCC(c2c[nH]c3ccccc23)CC1)c1ccccc1` (stereo not given), for which the growth inhibition in assay [1] was 42%; in assay [4] it was 100% (active). The inhibition in assay [2] is 84% (active); in assay [3], -6%. Further, the outcome in assay [5], in assay [6], in assay [7] and in assay [8] was inactive.
Consider `N#Cc1ccc2c(c1)CCN(CCC1CCC(NC(=O)c3cc4ccccc4[nH]3)CC1)CC2` (stereo not given), for which the growth inhibition in assay [1] was 25%; in assay [4] it was 89% (active). In addition, the inhibition in assay [2] was 17%; in assay [3], -1%. The outcome in assay [5], in assay [6], in assay [7] and in assay [8] was inactive.
Take `COc1ccc2nc3cc(Cl)ccc3c(NCCc3ccccc3)c2c1`: the growth inhibition was 82% (active) in assay [1] and 94% (active) in assay [4]. Besides, the inhibition in assay [2] was -1%; in assay [3] it was 8%. Also, the outcome in assay [5], in assay [6], in assay [7] and in assay [8] was inactive.
`COc1cc2nc(N3CCC(CNC(=O)c4ccc(-c5ccc(C(=O)N(C)C)cc5)cc4)CC3)nc(N)c2cc1OC`: the figures for the growth inhibition in assay [1] and in assay [4] were 89% (active) and 101% (active), respectively. Besides, the inhibition in assay [2] is 20%; in assay [3] it was 0%. Besides, the result in assay [5], in assay [6], in assay [7] and in assay [8] was inactive.
Turning to `O=C(/C=C/c1ccc(Cl)c(Cl)c1)NCCCCCN1CCCC(CNC(=O)Nc2ccc(C(F)(F)F)cc2)C1` (stereo not given), the growth inhibition is 7% in assay [1] and 100% (active) in assay [4]. Also, the inhibition in assay [2] was 27%; in assay [3], -9%. Besides, the result in assay [5], in assay [6], in assay [7] and in assay [8] was inactive.
Turning to `O=C(Cc1cnc[nH]1)Nc1cccc(-c2ccc(-c3nc4ccc(F)cc4[nH]3)cc2)c1`, the growth inhibition in assay [1] was 84% (active); in assay [4] it was 100% (active). Moreover, the inhibition in assay [2] was 4%; in assay [3] it was -7%. Further, the outcome in assay [5], in assay [6], in assay [7] and in assay [8] was inactive.
Consider `CC(Sc1n[nH]c(-c2cccs2)n1)C(=O)c1c[nH]c2ccccc12` (stereo not given), for which the results for the growth inhibition in assay [1] and in assay [4] were 58% (active) and 94% (active), respectively. Further, the inhibition in assay [2] is -8%; in assay [3] it was 6%. Moreover, the result in assay [5], in assay [6], in assay [7] and in assay [8] was inactive.
`COc1ccc(Cc2cccc(C(C(=O)NCc3cc(Cl)cc(Cl)c3)N3CCN(C)CC3)c2)cc1` (stereo not given): the growth inhibition in assay [1] was 24%; in assay [4], 101% (active). Also, the inhibition was 8% in assay [2] and -9% in assay [3]. The result in assay [5], in assay [6], in assay [7] and in assay [8] was inactive.
Regarding `CN(C)CCNc1cc(-c2ccc3ccccc3c2)nc2ccccc12`, the growth inhibition in assay [1] is 58% (active); in assay [4] it was 102% (active). The inhibition is 24% in assay [2] and -5% in assay [3]. The result in assay [5], in assay [6], in assay [7] and in assay [8] was inactive.
Regarding `COc1ccccc1C1CCN(C2CCC(NC(=O)/C=C/c3cccc(Cl)c3F)CC2)CC1` (stereo not given), the growth inhibition in assay [1] is 19%; in assay [4], 96% (active). Besides, the inhibition in assay [2] was 50% (active); in assay [3] it was -4%. Besides, the outcome in assay [5], in assay [6], in assay [7] and in assay [8] was inactive.
Consider `CCCc1cn2c3c(cc(C(=O)N[C@@H](Cc4ccccc4)[C@H](O)CNC4CCCCC4)cc13)N(C)S(=O)(=O)CC2`, for which the growth inhibition in assay [1] was 98% (active); in assay [4] it was 99% (active). Besides, the inhibition was 3% in assay [2] and -2% in assay [3]. Besides, the result in assay [5], in assay [6], in assay [7] and in assay [8] was inactive.
`COc1ccc(C(=C(C)CC(C)C(=O)O)c2ccccc2)cc1` (stereo not given): the figures for the growth inhibition in assay [1] and in assay [4] were -2% and 95% (active), respectively. The values for the inhibition in assay [2] and in assay [3] were 6% and -8%, respectively. For the same molecule, the result in assay [5], in assay [6], in assay [7] and in assay [8] was inactive.
Regarding `O=C(Nc1ccc(-c2ccc(-c3nc4ccccc4[nH]3)s2)cc1)Nc1ccc(F)c(F)c1F`, the growth inhibition in assay [1] was 97% (active); in assay [4] it was 99% (active). Also, the inhibition was 57% (active) in assay [2] and 5% in assay [3]. For the same molecule, the result in assay [5], in assay [6], in assay [7] and in assay [8] was inactive.
Turning to `CC(C)(C)OC(=O)NCc1ccc(Nc2nnc(-c3cccc(OCC(=O)NCc4cc(C(F)(F)F)cc(C(F)(F)F)c4)c3)o2)cc1`, the growth inhibition is 19% in assay [1] and 90% (active) in assay [4]. Besides, the inhibition in assay [2] was 32%; in assay [3], 1%. For the same molecule, the result in assay [5], in assay [6], in assay [7] and in assay [8] was inactive.
For `O=C(Nc1cccc(CN2CCCN(Cc3ccc4c(c3)OCO4)CC2)c1)c1ccc(-c2ccccc2)cc1`, the growth inhibition was 19% in assay [1] and 90% (active) in assay [4]. Further, the inhibition in assay [2] was 48%; in assay [3] it was -10%. Besides, the outcome in assay [5], in assay [6], in assay [7] and in assay [8] was inactive.
With `Cc1noc(C)c1C(=O)N1CCCC(c2[nH]c3c(C)cccc3c2-c2ccncc2)C1` (stereo not given), the growth inhibition is 101% (active) in assay [1] and 102% (active) in assay [4]. The inhibition was 16% in assay [2] and 6% in assay [3]. In addition, the outcome in assay [5], in assay [6], in assay [7] and in assay [8] was inactive.
Regarding `O=[N+]([O-])c1cccc(Nc2nccc(-c3cnn4ncccc34)n2)c1`, the growth inhibition in assay [1] is 74% (active); in assay [4], 87% (active). For the same molecule, the inhibition in assay [2] is 33%; in assay [3] it was -1%. For the same molecule, the outcome in assay [5], in assay [6], in assay [7] and in assay [8] was inactive.
Take `NC(N)=NC(=O)Nc1ccc(Cl)c(Cl)c1`: the growth inhibition in assay [1] was 13%; in assay [4], 95% (active). The inhibition is 29% in assay [2] and 1% in assay [3]. The outcome in assay [5], in assay [6], in assay [7] and in assay [8] was inactive.
`COc1ccc2nc(C)cc(NN=Cc3ccccc3[N+](=O)[O-])c2c1`: the growth inhibition was 99% (active) in assay [1] and 101% (active) in assay [4]. For the same molecule, the inhibition in assay [2] is 2%; in assay [3], -2%. The result in assay [5], in assay [6], in assay [7] and in assay [8] was inactive.
